Laboratory results as given in PubChem BioAssay (NCATS).
Results filed as inconclusive are left out. Activity calls are given as the source filed them. Unless noted, calls follow the shape of the dose curve; as a rule, active = well fitted cell-killing curve with a large enough effect; inconclusive = small, poorly fitted or top-dose-only effect, or effect the other way; inactive = no such curve, though single readings can be large or run the other way.

Key:
[1] = Quantitative High-Throughput drug screen in 47 multiple myeloma cell lines against the NCATS MIPE library collection: PCM6_Riken cell viability assay (AID 1919870); also: nearly all actives have a fitted effect of over 30% in size; also: potency is read from the fitted curve at half-maximal effect
How it was run: (§1)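 MIPE 4.0 approved/investigational drugs; 500 cells/well; 48 h 37 °C humidified 5% CO2; CTG luminescence readout; DMSO = 100%, media = 0% viability.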

[2] = Quantitative High-Throughput drug screen in 47 multiple myeloma cell lines against the NCATS MIPE library collection: RPMI8226_ATCC cell viability assay (AID 1919871); also: nearly all actives have a fitted effect of over 30% in size; also: potency is read from the fitted curve at half-maximal effect
How it was run: as §1

[3] = Quantitative High-Throughput drug screen in 47 multiple myeloma cell lines against the NCATS MIPE library collection: OPM2_DSMZ cell viability assay (AID 1919872); also: nearly all actives have a fitted effect of over 30% in size; also: potency is read from the fitted curve at half-maximal effect
How it was run: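 Relative luminescence from CellTiter-Glo served as the viability signal, referenced to DMSO-treated (100%) and cell-free medium (0%) controls. Treatment lasted 48 hours at 37C with 500 cells per well.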

[4] = Quantitative High-Throughput drug screen in 47 multiple myeloma cell lines against the NCATS MIPE library collection: KMS11_JCRBsus cell viability assay (AID 1919873); also: nearly all actives have a fitted effect of over 50% in size; also: potency is read from the fitted curve at half-maximal effect
How it was run: as §1

[5] = Quantitative High-Throughput drug screen in 47 multiple myeloma cell lines against the NCATS MIPE library collection: KMS28BM_JCRB cell viability assay (AID 1919874); also: nearly all actives have a fitted effect of over 35% in size; also: potency is read from the fitted curve at half-maximal effect
How it was run: as §1

[6] = qHTS drug screen for cell cycle checkpoint inhibitors in PARPi-resistant BRCA-mutant ovarian cancer cell lines. (AID 1963452; calls by dose curve); details: PEO1/OlaR viability, CellTiter-Glo luminescence, 96 h, stronger effect = lower value
How it was run: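 PEO1, PEO4 and PEO1/OlaR ovarian cancer cells, 600 per well, exposed 96 h at 37C to a dilution series. Viability read by CellTiter-Glo luminescence, normalized to DMSO and empty wells; activity summarized as Z-AUC.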

[7] = qHTS for identification of novel therapeutic agents for treatment of microphthalmiaassociated transcription factor (MiT) renal cell carcinoma (RCC) (AID 1963991; calls by dose curve; also: potency is read from the fitted curve at half-maximal effect;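 as to z-score: curves scaled with 100% = DMSO viability and 0% = empty wells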); details: CellTiter-Glo, 48 h; for z-score: stronger effect = lower value
How it was run: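 UOK109/UOK124/UOK145 (TFE3 fusions, three partners); 500 cells/well; MIPE v4.0, 1912 cpds, 11 conc.; 48 h, 37 C; CellTiter-Glo, 15 min RT; lum. Norm.: DMSO 100%, empty 0%.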

[8] = measured here: PEO1 parental Z-AUC
[9] = TFE3-RCC UOK109 viability, measured here: UOK109 Z-AUC
[10] = TFE3-RCC viability, measured here: UOK124 Z-AUC
[11] = TFE3-RCC viability, measured here: UOK145 Z-AUC

| SMILES | Potency [1] | Potency [2] | Potency [3] | Potency [4] | Potency [5] | Z-AUC [6] | Z-AUC [6, 8] | Z-AUC ([6]; measured here: PEO4 Z-AUC) | z-score [7, 9] | z-score [7, 10] | z-score [7, 11] | Potency ([7]; TFE3-RCC UOK109 viability, active = Z-AUC below -0.8 in all three lines) |
| --- | --- | --- | --- | --- | --- | --- | --- | --- | --- | --- | --- | --- |
| CN1CC(=O)NC1=NC(=O)Nc1cccc(Cl)c1 | 23.5 µM (active) | 14.8 µM (active) | inactive | 11.8 µM (active) | inactive | 0.638 (inactive) | 0.15 | 0.317 |  |  |  |  |
| CC(C)[C@H](O)C(=O)N[C@@H](C)C(=O)N[C@@H]1C(=O)N(C)CCc2ccccc21 | 26.4 µM (active) | inactive | inactive | 0.332 µM (active) | inactive | -0.413 (inactive) | -0.342 | -0.336 |  |  |  |  |
| CN(C)CCOc1ccc(C(=C(CCCl)c2ccccc2)c2ccccc2)cc1 | 3.72 µM (active) | 26.4 µM (active) | inactive | inactive |  |  |  |  |  |  |  |  |
| CN1[C@H]2CC[C@H]1CC(OC(=O)c1c[nH]c3ccccc13)C2 (some centres undefined) | 6.62 µM (active) | inactive | inactive |  |  |  |  |  |  |  |  |  |
| CCCCC[C@H](O)C=C[C@H]1[C@H](O)CC(=O)[C@H]1CCCCCCC(=O)O | inactive | 0.105 µM (active) | inactive | inactive | inactive |  |  |  |  |  |  |  |
| CCCCCCCCCCCCCCCC(=O)O[C@H]1[C@@H](O)[C@@H](O)[C@@H]([C@H](NC(=O)[C@@H]2C[C@@H](CCC)CN2C)[C@H](C)Cl)O[C@@H]1SC | inactive | 3.32 µM (active) | inactive | inactive |  | 1.31 (inactive) | 0.604 | 0.552 |  |  |  |  |
| CNC1[C@H](O)C(O[C@@H]2C(O)C(O[C@H]3O[C@H]([C@@H](C)NC)CC[C@H]3N)[C@@H](N)C[C@H]2N)OC[C@]1(C)O (some centres undefined) | inactive | inactive | inactive |  | inactive |  |  |  |  |  |  |  |
| CC1(C)OC2CC3C4CC(F)C5=CC(=O)C=CC5(C)C4C(O)CC3(C)[C@]2(C(=O)CO)O1 (some centres undefined) | inactive | 0.0118 µM (active) | inactive | 0.0264 µM (active) | inactive |  |  |  | 0.56 | 1.01 | -1.73 |  |
| CN1CCC(COc2cnc(-c3cccc(Cn4nc(-c5cccc(C#N)c5)ccc4=O)c3)nc2)CC1 | 0.372 µM (active) | inactive | inactive |  | inactive | -0.437 (inactive) | -0.363 | -0.442 |  |  |  |  |
| OC[C@H]1O[C@@H](Oc2ccc(O)cc2)[C@H](O)[C@@H](O)[C@H]1O | inactive | inactive | inactive |  | inactive |  |  |  |  |  |  |  |
| CN[C@H]1[C@@H](O[C@@H]2[C@H](O[C@@H]3[C@@H](O)[C@@H](O)[C@@H](N=C(N)N)[C@@H](O)[C@@H]3N=C(N)N)O[C@H](C)[C@@]2(O)C=O)O[C@@H](CO)[C@@H](O)[C@H]1O | inactive | inactive | inactive | inactive |  |  |  |  | 2.74 | 1.27 | 2.73 |  |
| O=c1[nH]nc(OCCCc2ccc(Cl)cc2)c(NCc2cccnc2)c1Br | 4.69 µM (active) | 20.9 µM (active) | 23.5 µM (active) | 5.26 µM (active) | 20.9 µM (active) | -1.27 (inactive) | -1.54 | -1.42 |  |  |  |  |
| CN[C@@H]1[C@@H](O)[C@@H](O[C@@H]2[C@@H](O)[C@H](O[C@H]3O[C@H](CN)[C@@H](O)[C@H](O)[C@@H]3O)[C@@H](N)C[C@@H]2NC(=O)[C@@H](O)CN)OC[C@]1(C)O | inactive | inactive | inactive | 7.43 µM (active) |  |  |  |  | 2.18 | 0.621 | 0.614 |  |
| CC[C@H](C=C[C@@H](C)[C@H]1CC[C@H]2[C@@H]3CC=C4C[C@@H](O)CC[C@]4(C)[C@@H]3CC[C@]12C)C(C)C | 0.575 µM (active) | inactive | inactive | 5.12 µM (active) |  | 0.764 (inactive) | 1.79 | 1.84 | 0.875 | 0.915 | 1.02 |  |
| Cc1cn([C@@H]2C[C@@H](O)[C@H](CO)O2)c(=O)[nH]c1=O | inactive | inactive | inactive | inactive | inactive |  |  |  | 0.973 | 1.9 | 0.117 |  |
| C[C@@H]1O[C@@H](O[C@H]2CC[C@@]3(C)[C@H](CC[C@@H]4[C@H]3C[C@@H](O)[C@]3(C)[C@@H](C5=CC(=O)OC5)CC[C@]43O)C2)C[C@H](O)[C@@H]1O[C@H]1C[C@H](O)[C@H](O[C@H]2C[C@H](O)[C@@H](O)[C@@H](C)O2)[C@H](C)O1 (stereo in doubt) | 0.108 µM (active) | 0.215 µM (active) | 0.121 µM (active) | 0.191 µM (active) | 0.0959 µM (active) |  |  |  | -2.46 | -1.68 | -0.987 | 0.215 µM (active) |
| COc1c(C)c2c(c(O)c1CC=C(C)CCC(=O)O)C(=O)OC2 | inactive | 7.43 µM (active) | 11.8 µM (active) |  | 2.64 µM (active) |  |  |  |  |  |  |  |
| NC(=O)c1noc([C@H](CCCC2CCCCC2)CC(=O)NO)n1 | 16.6 µM (active) | 10.5 µM (active) | 20.9 µM (active) |  | inactive | 1.33 (inactive) | 0.607 | 0.522 |  |  |  |  |
| CN(C)CCOc1ccc(-c2nc(-c3ccc4c(c3)CCC4=NO)c(-c3ccncc3)[nH]2)cc1 | 10.5 µM (active) | 20.9 µM (active) | 16.6 µM (active) |  | 9.35 µM (active) |  |  |  |  |  |  |  |
| CN(C)N=Nc1nc[nH]c1C(N)=O | inactive | inactive | inactive | inactive |  | 1.39 (inactive) | 0.491 | 0.792 |  |  |  |  |
